Data reported in publication PMC5540273 (PLoS ONE, 2017).
Where two headings read alike, the source gives them in different places.

Experiments:
FGFR1 = conditions: concentration: 1 μM, replicates: in singlicate; n = 1
FGFR2 = conditions: concentration: 1 μM, replicates: in singlicate; n = 1
FGFR3 = conditions: concentration: 1 μM, replicates: in singlicate; n = 1
FGFR4 = conditions: concentration: 1 μM, replicates: in singlicate; n = 1
FGR = conditions: concentration: 1 μM, replicates: in singlicate; n = 1
FLT1 = conditions: concentration: 1 μM, replicates: in singlicate; n = 1
FLT3-autoinhibited = conditions: concentration: 1 μM, replicates: in singlicate; n = 1
FLT3 = conditions: concentration: 1 μM, replicates: in singlicate; n = 1
FLT4 = conditions: concentration: 1 μM, replicates: in singlicate; n = 1
FRK = conditions: concentration: 1 μM, replicates: in singlicate; n = 1
FYN = conditions: concentration: 1 μM, replicates: in singlicate; n = 1
GAK = conditions: concentration: 1 μM, replicates: in singlicate; n = 1
GCN2(Kin.Dom.2,S808G) = test system: T1, GCN2(Kin.Dom.2,S808G); conditions: concentration: 1 μM, replicates: in singlicate; n = 1
T1 construct: gene EIF2AK4

GRK1 = conditions: concentration: 1 μM, replicates: in singlicate; n = 1
GRK2 = test system: T2, GRK2; conditions: concentration: 1 μM, replicates: in singlicate; n = 1
T2 construct: gene ADRBK1

GRK3 = test system: T3, GRK3; conditions: concentration: 1 μM, replicates: in singlicate; n = 1
T3 construct: gene ADRBK2

GRK4 = conditions: concentration: 1 μM, replicates: in singlicate; n = 1
GRK7 = conditions: concentration: 1 μM, replicates: in singlicate; n = 1
GSK3A = conditions: concentration: 1 μM, replicates: in singlicate; n = 1
GSK3B = conditions: n = 1
[1] = concentration: 1 μM, replicates: in singlicate
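Note: KINOMEscan kinase panel screen.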

## CNC(=O)c1ccccc1Nc1nc(Nc2ccc(N3CCOCC3)cc2)ncc1Cl.Cl [GSK1576028]
FGFR1
  %Inh: 99.7%
FGFR2
  %Inh: 97.2%
FGFR3
  %Inh: 99%
FGFR4
  %Inh: 92.3%
FGR
  %Inh: 98.1%
FLT1
  %Inh: 89%
FLT3-autoinhibited
  %Inh: 96.2%
FLT3
  %Inh: 99.3%
FLT4
  %Inh: 99.9%
FRK
  %Inh: 86%
FYN
  %Inh: 98.3%
GAK
  %Inh: 96.9%
GCN2(Kin.Dom.2,S808G)
  %Inh: 100%
GRK1
  %Inh: 15%
GRK2
  %Inh: 13%
GRK3
  %Inh: 0%
GRK4
  %Inh: 84%
GRK7
  %Inh: 3%
GSK3A
  %Inh: 76%
GSK3B; [1]
  %Inh: 72%

## Cl.c1ccc(-c2ccc3c(Nc4ccc5[nH]ncc5c4)ccnc3c2)nc1 [GW440137]
FGFR1
  %Inh: 14%
FGFR2
  %Inh: 0%
FGFR3
  %Inh: 11%
FGFR4
  %Inh: 0%
FGR
  %Inh: 30%
FLT1
  %Inh: 62%
FLT3-autoinhibited
  %Inh: 2%
FLT3
  %Inh: 0%
FLT4
  %Inh: 39%
FRK
  %Inh: 0%
FYN
  %Inh: 50%
GAK
  %Inh: 68%
GCN2(Kin.Dom.2,S808G)
  %Inh: 0%
GRK1
  %Inh: 0%
GRK2
  %Inh: 0%
GRK3
  %Inh: 22%
GRK4
  %Inh: 0%
GRK7
  %Inh: 0%
GSK3A
  %Inh: 16%
GSK3B; [1]
  %Inh: 17%

## Clc1ccc(-c2nn3ncccc3c2-c2ccnc(Nc3ccc4c(c3)OCCO4)n2)cc1 [GW829116]
FGFR1
  %Inh: 0%
FGFR2
  %Inh: 0%
FGFR3
  %Inh: 0%
FGFR4
  %Inh: 0%
FGR
  %Inh: 75%
FLT1
  %Inh: 54%
FLT3-autoinhibited
  %Inh: 0%
FLT3
  %Inh: 59%
FLT4
  %Inh: 35%
FRK
  %Inh: 0%
FYN
  %Inh: 0%
GAK
  %Inh: 68%
GCN2(Kin.Dom.2,S808G)
  %Inh: 6%
GRK1
  %Inh: 0%
GRK2
  %Inh: 0%
GRK3
  %Inh: 0%
GRK4
  %Inh: 0%
GRK7
  %Inh: 0%
GSK3A
  %Inh: 24%
GSK3B; [1]
  %Inh: 0%

## CC(=O)Nc1nc2cnc(Nc3cc(NC(=O)c4cccc(C5(C#N)CC5)c4Cl)ccc3C)nc2s1
FGFR1
  %Inh: 2%
FGFR2
  %Inh: 15%
FGFR3
  %Inh: 0%
FGFR4
  %Inh: 0%
FGR
  %Inh: 52%
FLT1
  %Inh: 44%
FLT3-autoinhibited
  %Inh: 0%
FLT3
  %Inh: 0%
FLT4
  %Inh: 60%
FRK
  %Inh: 93.2%
FYN
  %Inh: 50%
GAK
  %Inh: 0%
GCN2(Kin.Dom.2,S808G)
  %Inh: 19%
GRK1
  %Inh: 6%
GRK2
  %Inh: 0%
GRK3
  %Inh: 14%
GRK4
  %Inh: 14%
GRK7
  %Inh: 15%
GSK3A
  %Inh: 0%
GSK3B; [1]
  %Inh: 0%

## C[C@@H]1CC[C@@H](C(=O)Nc2ccccc2)CN1c1cc(-c2ccc3c(N)n[nH]c3c2)nc(N)n1 [GSK2286062]
FGFR1
  %Inh: 0%
FGFR2
  %Inh: 0%
FGFR3
  %Inh: 4%
FGFR4
  %Inh: 0%
FGR
  %Inh: 19%
FLT1
  %Inh: 0%
FLT3-autoinhibited
  %Inh: 0%
FLT3
  %Inh: 0%
FLT4
  %Inh: 0%
FRK
  %Inh: 0%
FYN
  %Inh: 25%
GAK
  %Inh: 19%
GCN2(Kin.Dom.2,S808G)
  %Inh: 0%
GRK1
  %Inh: 0%
GRK2
  %Inh: 0%
GRK3
  %Inh: 10%
GRK4
  %Inh: 0%
GRK7
  %Inh: 0%
GSK3A
  %Inh: 0%
GSK3B; [1]
  %Inh: 0%

## O=C(O)C(F)(F)F.O=C(O)C(F)(F)F.O=c1[nH]ccc2nc(N[C@@H]3CCCNC3)nc(Nc3ccc(S(=O)(=O)N4CCOCC4)cc3)c12 [GSK2177277]
FGFR1
  %Inh: 81%
FGFR2
  %Inh: 60%
FGFR3
  %Inh: 62%
FGFR4
  %Inh: 0%
FGR
  %Inh: 91.2%
FLT1
  %Inh: 68%
FLT3-autoinhibited
  %Inh: 99.6%
FLT3
  %Inh: 99.3%
FLT4
  %Inh: 98.7%
FRK
  %Inh: 39%
FYN
  %Inh: 61%
GAK
  %Inh: 97.4%
GCN2(Kin.Dom.2,S808G)
  %Inh: 100%
GRK1
  %Inh: 96.6%
GRK2
  %Inh: 72%
GRK3
  %Inh: 88%
GRK4
  %Inh: 92.2%
GRK7
  %Inh: 96%
GSK3A
  %Inh: 99.3%
GSK3B; [1]
  %Inh: 98.2%

## O=C(Nc1n[nH]c2nc(-c3ccc(O)cc3)ccc12)C1CC1 [SB-710363]
FGFR1
  %Inh: 0%
FGFR2
  %Inh: 0%
FGFR3
  %Inh: 0%
FGFR4
  %Inh: 0%
FGR
  %Inh: 11%
FLT1
  %Inh: 16%
FLT3-autoinhibited
  %Inh: 18%
FLT3
  %Inh: 82%
FLT4
  %Inh: 0%
FRK
  %Inh: 0%
FYN
  %Inh: 0%
GAK
  %Inh: 8%
GCN2(Kin.Dom.2,S808G)
  %Inh: 0%
GRK1
  %Inh: 34%
GRK2
  %Inh: 0%
GRK3
  %Inh: 16%
GRK4
  %Inh: 20%
GRK7
  %Inh: 13%
GSK3A
  %Inh: 98.8%
GSK3B; 1 µM
  %Inh: 95.6%

## COC(=O)Nc1nc2ccc(Oc3ccc(NC(=O)Nc4cc(C(F)(F)F)ccc4F)cc3)cc2n1C.Cl [GW692089]
FGFR1
  %Inh: 2%
FGFR2
  %Inh: 0%
FGFR3
  %Inh: 7%
FGFR4
  %Inh: 0%
FGR
  %Inh: 28%
FLT1
  %Inh: 89%
FLT3-autoinhibited
  %Inh: 3%
FLT3
  %Inh: 99%
FLT4
  %Inh: 87%
FRK
  %Inh: 69%
FYN
  %Inh: 0%
GAK
  %Inh: 0%
GCN2(Kin.Dom.2,S808G)
  %Inh: 0%
GRK1
  %Inh: 0%
GRK2
  %Inh: 0%
GRK3
  %Inh: 49%
GRK4
  %Inh: 6%
GRK7
  %Inh: 0%
GSK3A
  %Inh: 9%
GSK3B; [1]
  %Inh: 0%

## COc1cc(Nc2nccc(N3CCC(NC(=O)c4cc5ccccc5s4)C3)n2)cc(OC)c1OC (stereo not drawn) [GSK1379760]
FGFR1
  %Inh: 0%
FGFR2
  %Inh: 0%
FGFR3
  %Inh: 18%
FGFR4
  %Inh: 0%
FGR
  %Inh: 23%
FLT1
  %Inh: 36%
FLT3-autoinhibited
  %Inh: 3%
FLT3
  %Inh: 33%
FLT4
  %Inh: 26%
FRK
  %Inh: 9%
FYN
  %Inh: 8%
GAK
  %Inh: 27%
GCN2(Kin.Dom.2,S808G)
  %Inh: 4%
GRK1
  %Inh: 0%
GRK2
  %Inh: 0%
GRK3
  %Inh: 17%
GRK4
  %Inh: 19%
GRK7
  %Inh: 0%
GSK3A
  %Inh: 0%
GSK3B; [1]
  %Inh: 4%
